Holding throughout (test): DAPPL (digital affinity profiling via proximity ligation, sequencing); 10 mM Tris-HCl pH 7.5, 50 mM NaCl, 1 mM DTT, 4% glycerol, room temperature, 30 min; GST-TFs on glutathione beads, 16-mer random dsDNA library, 0.1% formaldehyde crosslink after washing; high values mean tight binding
What all share (conditions): protein: recombinant; tags: N-terminal GST; dsDNA, one strand shown

One experiment addresses T1, FLI1 (Homo sapiens, UniProt Q01543 1-452).
T1 sequence: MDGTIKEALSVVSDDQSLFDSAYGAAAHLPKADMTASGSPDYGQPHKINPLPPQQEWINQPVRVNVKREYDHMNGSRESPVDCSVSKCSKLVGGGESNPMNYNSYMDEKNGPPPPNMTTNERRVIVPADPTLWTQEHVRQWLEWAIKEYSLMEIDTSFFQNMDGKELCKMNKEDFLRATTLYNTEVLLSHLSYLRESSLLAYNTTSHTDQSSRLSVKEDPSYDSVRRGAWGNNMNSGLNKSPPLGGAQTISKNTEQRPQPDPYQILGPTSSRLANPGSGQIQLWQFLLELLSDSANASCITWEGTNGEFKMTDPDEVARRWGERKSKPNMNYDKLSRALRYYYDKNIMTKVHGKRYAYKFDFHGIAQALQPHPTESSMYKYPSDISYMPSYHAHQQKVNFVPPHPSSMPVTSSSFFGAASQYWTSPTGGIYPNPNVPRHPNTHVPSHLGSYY
The procedure, abridged:
(§1)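 After expression in yeast as GST fusions, human transcription factors were bound to glutathione beads, DNA-barcoded and mixed with a tag-only sample. The pools were incubated with 200 nmole of a 16-mer random double-stranded DNA library in Tris/NaCl/DTT/glycerol buffer (30 min, room temperature), washed and crosslinked with 0.1% formaldehyde. Proximity ligation with BsaI/T4 ligase ran for 1 h at 37 °C, before PCR amplification and sequencing on an Illumina NextSeq500. Binding signal is a hexamer's read frequency for a factor divided by its frequency for the tag-only sample.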

Another experiment has as its target T2, ERG (Homo sapiens, UniProt P11308 1-479).
T2 sequence: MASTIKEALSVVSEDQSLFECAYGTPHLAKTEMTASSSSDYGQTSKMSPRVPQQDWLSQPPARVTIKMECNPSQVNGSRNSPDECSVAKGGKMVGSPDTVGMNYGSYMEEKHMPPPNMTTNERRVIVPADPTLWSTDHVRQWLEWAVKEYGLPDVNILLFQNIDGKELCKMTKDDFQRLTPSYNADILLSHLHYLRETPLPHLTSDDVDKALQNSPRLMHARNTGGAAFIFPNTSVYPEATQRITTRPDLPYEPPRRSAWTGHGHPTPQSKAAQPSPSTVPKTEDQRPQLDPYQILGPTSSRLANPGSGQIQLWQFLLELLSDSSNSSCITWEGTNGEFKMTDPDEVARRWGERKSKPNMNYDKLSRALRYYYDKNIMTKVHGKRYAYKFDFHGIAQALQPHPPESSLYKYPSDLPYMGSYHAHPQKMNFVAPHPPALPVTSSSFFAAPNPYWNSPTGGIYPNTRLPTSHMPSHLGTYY
The procedure, abridged: as §1

For a further experiment, the target named is ELF1 (Homo sapiens, UniProt P32519 1-619). The essentials:
as §1

For a further experiment, the target named is T3, EHF (Homo sapiens, UniProt Q9NZC4 1-300).
T3 sequence: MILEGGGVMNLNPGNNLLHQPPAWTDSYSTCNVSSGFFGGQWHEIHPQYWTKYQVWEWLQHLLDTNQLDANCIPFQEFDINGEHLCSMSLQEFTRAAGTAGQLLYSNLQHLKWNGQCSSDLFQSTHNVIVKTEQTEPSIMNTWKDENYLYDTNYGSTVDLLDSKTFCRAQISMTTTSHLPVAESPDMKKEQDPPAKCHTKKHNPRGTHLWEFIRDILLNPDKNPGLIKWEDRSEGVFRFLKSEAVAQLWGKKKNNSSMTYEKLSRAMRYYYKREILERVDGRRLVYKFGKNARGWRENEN
The essentials:
as §1

The target of a further experiment is SPIB (Homo sapiens, UniProt Q01892 1-262). The essentials:
as §1

The target in another experiment is ETV5 (Homo sapiens, UniProt P41161 1-510). The essentials: as §1
Chain of ETV5 (P41161 whole entry): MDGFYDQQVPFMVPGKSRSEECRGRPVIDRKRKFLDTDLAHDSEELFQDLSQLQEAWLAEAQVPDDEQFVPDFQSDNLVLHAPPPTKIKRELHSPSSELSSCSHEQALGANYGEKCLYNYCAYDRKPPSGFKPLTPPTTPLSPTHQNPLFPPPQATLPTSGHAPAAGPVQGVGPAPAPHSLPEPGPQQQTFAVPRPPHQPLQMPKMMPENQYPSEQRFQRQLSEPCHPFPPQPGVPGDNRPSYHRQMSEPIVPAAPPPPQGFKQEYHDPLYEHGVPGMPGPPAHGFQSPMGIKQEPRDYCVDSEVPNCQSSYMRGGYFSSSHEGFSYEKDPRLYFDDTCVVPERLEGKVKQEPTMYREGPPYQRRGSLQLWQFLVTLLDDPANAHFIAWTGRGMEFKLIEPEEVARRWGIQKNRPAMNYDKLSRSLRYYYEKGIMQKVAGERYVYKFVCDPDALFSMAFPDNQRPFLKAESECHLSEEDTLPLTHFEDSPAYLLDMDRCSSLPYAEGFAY
Another experiment concerns the target T4, SPIC (Homo sapiens, UniProt Q8N5J4 1-248).
T4 sequence: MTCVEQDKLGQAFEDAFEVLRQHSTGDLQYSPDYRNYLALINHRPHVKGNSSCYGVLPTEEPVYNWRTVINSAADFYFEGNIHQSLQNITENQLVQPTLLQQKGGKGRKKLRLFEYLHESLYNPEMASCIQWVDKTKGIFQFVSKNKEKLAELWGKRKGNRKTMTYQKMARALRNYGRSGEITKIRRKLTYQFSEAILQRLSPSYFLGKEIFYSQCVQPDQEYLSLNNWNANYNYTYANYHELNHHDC
The essentials:
as §1

The target of another experiment is ELF4 (Homo sapiens, UniProt Q99607 1-663). The essentials:
as §1

A further experiment has as its target ETV1 (Homo sapiens, UniProt P50549 1-477). The essentials:
as §1

A further experiment has as its target T5, ERF (Homo sapiens, UniProt P50548 1-548).
T5 sequence: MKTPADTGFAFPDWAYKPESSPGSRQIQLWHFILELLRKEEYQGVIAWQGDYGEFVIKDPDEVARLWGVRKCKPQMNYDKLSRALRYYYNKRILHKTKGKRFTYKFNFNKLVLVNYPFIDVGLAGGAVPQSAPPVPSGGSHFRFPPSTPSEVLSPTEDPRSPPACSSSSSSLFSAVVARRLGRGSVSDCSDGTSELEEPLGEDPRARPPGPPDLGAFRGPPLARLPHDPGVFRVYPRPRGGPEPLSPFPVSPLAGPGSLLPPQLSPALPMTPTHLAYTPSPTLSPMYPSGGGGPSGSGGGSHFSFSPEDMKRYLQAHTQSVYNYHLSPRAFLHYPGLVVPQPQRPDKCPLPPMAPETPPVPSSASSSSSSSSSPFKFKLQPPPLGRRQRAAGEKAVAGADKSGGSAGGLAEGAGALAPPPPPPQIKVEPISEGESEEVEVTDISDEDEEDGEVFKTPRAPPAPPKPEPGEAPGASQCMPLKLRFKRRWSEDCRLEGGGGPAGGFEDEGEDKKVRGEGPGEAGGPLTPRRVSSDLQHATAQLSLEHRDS
The procedure, abridged: as §1

Another experiment concerns the target T6, ETV3L (Homo sapiens, UniProt Q6ZN32 1-361).
T6 sequence: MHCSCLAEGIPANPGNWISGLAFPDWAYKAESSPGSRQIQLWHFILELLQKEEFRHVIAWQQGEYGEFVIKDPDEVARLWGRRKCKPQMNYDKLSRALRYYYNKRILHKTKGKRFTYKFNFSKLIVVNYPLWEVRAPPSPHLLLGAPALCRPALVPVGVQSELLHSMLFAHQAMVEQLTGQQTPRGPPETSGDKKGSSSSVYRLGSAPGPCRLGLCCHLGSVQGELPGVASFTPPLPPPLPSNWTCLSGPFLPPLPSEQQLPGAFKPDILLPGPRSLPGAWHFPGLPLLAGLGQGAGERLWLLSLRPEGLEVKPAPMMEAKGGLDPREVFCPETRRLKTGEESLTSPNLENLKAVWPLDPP
The procedure, abridged:
as §1

A further experiment deals with T7, ELF5 (Homo sapiens, UniProt Q9UKW6-2 1-255).
T7 sequence: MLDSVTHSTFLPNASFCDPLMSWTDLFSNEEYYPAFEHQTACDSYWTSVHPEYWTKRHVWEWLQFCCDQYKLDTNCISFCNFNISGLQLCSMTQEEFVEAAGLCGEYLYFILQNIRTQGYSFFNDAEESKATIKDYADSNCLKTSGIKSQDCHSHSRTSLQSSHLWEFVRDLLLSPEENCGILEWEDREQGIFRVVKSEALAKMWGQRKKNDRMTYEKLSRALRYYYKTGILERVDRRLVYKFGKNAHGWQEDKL
The essentials:
as §1

The next experiment addresses T8, ETV3 (Homo sapiens, UniProt P41162-2 1-143).
T8 sequence: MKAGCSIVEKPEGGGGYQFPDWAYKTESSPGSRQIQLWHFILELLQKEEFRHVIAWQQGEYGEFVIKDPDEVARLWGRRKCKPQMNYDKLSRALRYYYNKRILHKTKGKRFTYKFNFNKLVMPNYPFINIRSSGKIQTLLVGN
The essentials: as §1

The next experiment addresses ETV6 (Homo sapiens, UniProt P41212 1-452). The procedure, abridged:
as §1

The next experiment addresses T9, ELK1 (Homo sapiens, UniProt P19419 1-428).
T9 sequence: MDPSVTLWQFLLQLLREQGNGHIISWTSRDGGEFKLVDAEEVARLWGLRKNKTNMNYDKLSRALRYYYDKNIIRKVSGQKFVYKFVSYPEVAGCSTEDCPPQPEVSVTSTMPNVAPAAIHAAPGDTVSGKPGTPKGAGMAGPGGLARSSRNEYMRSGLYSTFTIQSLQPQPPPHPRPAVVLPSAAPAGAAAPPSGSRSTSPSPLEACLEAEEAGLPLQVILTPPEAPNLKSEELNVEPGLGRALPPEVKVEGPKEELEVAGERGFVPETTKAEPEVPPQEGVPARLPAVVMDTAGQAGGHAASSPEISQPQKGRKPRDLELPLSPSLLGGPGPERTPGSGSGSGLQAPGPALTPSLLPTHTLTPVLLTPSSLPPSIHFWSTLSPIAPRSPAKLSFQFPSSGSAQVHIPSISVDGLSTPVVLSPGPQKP
The procedure, abridged: as §1

The target of the next experiment is T10, GABPA (Homo sapiens, UniProt Q06546 1-454).
T10 sequence: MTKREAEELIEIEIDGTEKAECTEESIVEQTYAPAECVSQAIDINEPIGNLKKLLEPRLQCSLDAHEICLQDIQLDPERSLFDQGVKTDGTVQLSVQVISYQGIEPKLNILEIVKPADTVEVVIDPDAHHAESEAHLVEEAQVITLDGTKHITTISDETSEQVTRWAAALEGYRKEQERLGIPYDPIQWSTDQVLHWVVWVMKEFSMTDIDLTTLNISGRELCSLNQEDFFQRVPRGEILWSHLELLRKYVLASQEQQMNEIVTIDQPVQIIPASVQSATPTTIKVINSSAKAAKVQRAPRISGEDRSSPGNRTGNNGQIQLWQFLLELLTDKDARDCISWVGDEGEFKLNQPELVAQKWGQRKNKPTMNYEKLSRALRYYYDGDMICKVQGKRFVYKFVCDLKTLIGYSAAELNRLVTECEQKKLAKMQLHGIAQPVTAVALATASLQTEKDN
The procedure, abridged:
as §1

Another experiment has as its target SPI1 (Homo sapiens, UniProt P17947 1-270). The essentials: as §1
For a further experiment, the target named is T11, ETS2 (Homo sapiens, UniProt P15036 1-469).
T11 sequence: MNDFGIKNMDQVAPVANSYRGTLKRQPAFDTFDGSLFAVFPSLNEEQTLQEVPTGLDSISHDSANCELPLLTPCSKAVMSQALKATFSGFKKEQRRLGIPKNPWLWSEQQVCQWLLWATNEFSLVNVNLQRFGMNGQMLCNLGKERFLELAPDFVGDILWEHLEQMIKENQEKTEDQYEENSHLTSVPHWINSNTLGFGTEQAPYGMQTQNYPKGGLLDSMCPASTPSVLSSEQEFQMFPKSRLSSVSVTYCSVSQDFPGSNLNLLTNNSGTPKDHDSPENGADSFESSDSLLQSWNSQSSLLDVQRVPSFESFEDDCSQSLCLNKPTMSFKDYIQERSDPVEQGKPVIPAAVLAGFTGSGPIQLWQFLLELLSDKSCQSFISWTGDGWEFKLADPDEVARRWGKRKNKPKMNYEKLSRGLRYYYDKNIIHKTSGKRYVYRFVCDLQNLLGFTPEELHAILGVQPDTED
The essentials: as §1

Chain of ELF1 (P32519 whole entry): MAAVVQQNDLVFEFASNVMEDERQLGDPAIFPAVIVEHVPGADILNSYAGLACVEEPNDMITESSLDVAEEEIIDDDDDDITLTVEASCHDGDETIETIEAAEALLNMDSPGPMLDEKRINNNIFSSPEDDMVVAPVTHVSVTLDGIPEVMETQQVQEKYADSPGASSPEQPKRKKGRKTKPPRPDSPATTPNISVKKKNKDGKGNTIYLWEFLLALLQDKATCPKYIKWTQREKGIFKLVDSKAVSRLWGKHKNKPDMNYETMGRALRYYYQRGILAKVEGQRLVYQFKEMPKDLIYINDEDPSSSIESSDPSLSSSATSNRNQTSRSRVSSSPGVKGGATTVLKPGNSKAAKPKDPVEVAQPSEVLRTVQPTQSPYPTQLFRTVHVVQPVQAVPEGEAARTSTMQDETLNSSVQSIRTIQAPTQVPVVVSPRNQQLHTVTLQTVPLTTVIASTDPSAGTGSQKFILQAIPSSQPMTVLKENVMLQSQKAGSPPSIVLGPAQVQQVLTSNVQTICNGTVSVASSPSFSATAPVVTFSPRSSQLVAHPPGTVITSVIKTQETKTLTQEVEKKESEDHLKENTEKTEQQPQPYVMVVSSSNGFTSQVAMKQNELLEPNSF
Chain of SPIB (Q01892 whole entry): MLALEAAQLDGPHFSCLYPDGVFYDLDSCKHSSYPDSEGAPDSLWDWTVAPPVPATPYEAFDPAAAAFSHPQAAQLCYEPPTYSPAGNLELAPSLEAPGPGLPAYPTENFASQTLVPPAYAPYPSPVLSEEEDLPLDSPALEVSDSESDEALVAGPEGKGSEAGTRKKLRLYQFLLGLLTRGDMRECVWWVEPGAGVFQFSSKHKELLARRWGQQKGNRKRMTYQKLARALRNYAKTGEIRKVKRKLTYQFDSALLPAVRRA
Chain of ETV1 (P50549 whole entry): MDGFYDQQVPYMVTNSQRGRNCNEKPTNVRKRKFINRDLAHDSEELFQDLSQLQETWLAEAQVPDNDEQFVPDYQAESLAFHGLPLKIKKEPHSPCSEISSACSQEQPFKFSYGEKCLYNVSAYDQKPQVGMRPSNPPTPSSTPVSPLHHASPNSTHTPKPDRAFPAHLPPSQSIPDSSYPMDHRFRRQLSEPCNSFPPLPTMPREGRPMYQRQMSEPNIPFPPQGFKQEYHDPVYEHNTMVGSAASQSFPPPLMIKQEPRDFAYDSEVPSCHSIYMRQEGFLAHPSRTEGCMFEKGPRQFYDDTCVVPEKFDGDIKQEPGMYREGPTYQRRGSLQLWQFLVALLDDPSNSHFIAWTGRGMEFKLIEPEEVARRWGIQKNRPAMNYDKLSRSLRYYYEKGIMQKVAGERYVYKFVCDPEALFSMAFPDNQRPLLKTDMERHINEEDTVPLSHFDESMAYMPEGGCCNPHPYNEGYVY
Chain of ELF4 (Q99607 whole entry): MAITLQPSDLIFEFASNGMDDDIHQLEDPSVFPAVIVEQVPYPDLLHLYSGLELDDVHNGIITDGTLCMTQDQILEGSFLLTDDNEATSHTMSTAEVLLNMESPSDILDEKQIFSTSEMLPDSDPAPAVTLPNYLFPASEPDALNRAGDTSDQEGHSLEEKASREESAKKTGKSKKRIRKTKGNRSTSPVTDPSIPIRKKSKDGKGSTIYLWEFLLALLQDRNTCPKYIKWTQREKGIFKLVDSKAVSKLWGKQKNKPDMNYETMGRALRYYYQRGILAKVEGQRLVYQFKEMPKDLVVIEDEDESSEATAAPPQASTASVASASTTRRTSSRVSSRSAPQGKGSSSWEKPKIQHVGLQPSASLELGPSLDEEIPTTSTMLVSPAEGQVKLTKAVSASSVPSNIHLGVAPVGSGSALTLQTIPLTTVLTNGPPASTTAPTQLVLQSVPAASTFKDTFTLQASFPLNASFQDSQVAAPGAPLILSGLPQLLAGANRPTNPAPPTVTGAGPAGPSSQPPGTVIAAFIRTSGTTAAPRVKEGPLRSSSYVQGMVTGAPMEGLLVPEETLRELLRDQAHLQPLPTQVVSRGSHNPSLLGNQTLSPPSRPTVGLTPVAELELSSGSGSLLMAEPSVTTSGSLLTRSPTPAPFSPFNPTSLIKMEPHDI
Chain of ETV6 (P41212 whole entry): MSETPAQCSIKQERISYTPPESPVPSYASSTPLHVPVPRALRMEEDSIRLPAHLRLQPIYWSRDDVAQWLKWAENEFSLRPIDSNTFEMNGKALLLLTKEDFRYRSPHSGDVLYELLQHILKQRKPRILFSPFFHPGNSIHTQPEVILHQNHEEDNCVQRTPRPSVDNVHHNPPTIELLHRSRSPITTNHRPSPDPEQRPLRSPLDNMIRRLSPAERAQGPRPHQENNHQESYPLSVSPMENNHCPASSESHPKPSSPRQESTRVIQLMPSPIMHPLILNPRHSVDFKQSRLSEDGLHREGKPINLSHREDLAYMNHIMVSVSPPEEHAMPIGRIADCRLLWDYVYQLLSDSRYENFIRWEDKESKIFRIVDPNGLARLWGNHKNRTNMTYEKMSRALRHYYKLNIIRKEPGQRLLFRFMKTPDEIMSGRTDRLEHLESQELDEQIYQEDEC

For CACGGA, the binding signal with FLI1 is 1.03 fold enrichment (6-mer frequency, TF over GST control); with ERG, 1.04 fold enrichment (6-mer frequency, TF over GST control); with ELF1 it was 1.04 fold enrichment (6-mer frequency, TF over GST control); in the experiment with EHF it was 1.1 fold enrichment (6-mer frequency, TF over GST control); in the experiment with SPIB, 1.05 fold enrichment (6-mer frequency, TF over GST control); in the experiment with ETV5 it was 1.05 fold enrichment (6-mer frequency, TF over GST control). The binding signal with SPIC is 1.06 fold enrichment (6-mer frequency, TF over GST control); with ELF4, 1.03 fold enrichment (6-mer frequency, TF over GST control); in the experiment with ETV1 it was 1.06 fold enrichment (6-mer frequency, TF over GST control); with ERF, 1.01 fold enrichment (6-mer frequency, TF over GST control); with ETV3L, 1.04 fold enrichment (6-mer frequency, TF over GST control); with ELF5, 1.29 fold enrichment (6-mer frequency, TF over GST control). For the same sequence, the binding signal with ETV3 was 1.22 fold enrichment (6-mer frequency, TF over GST control); with ETV6, 1.09 fold enrichment (6-mer frequency, TF over GST control).

With TCGTCA, the binding signal with FLI1 is 1.05 fold enrichment (6-mer frequency, TF over GST control); with ELK1 it was 1.09 fold enrichment (6-mer frequency, TF over GST control); in the experiment with GABPA, 1.06 fold enrichment (6-mer frequency, TF over GST control); with ELF1 it was 1.04 fold enrichment (6-mer frequency, TF over GST control); in the experiment with EHF it was 1.02 fold enrichment (6-mer frequency, TF over GST control); with SPI1 it was 1.02 fold enrichment (6-mer frequency, TF over GST control). Moreover, the binding signal with SPIB is 1.04 fold enrichment (6-mer frequency, TF over GST control); with ETV5 it was 1.04 fold enrichment (6-mer frequency, TF over GST control); with SPIC, 1.15 fold enrichment (6-mer frequency, TF over GST control); with ELF4, 1.11 fold enrichment (6-mer frequency, TF over GST control); in the experiment with ETV1, 1.09 fold enrichment (6-mer frequency, TF over GST control); with ERF it was 1.06 fold enrichment (6-mer frequency, TF over GST control). The binding signal with ETS2 was 1.1 fold enrichment (6-mer frequency, TF over GST control); with ETV6, 1.03 fold enrichment (6-mer frequency, TF over GST control).

The values above are taken from paper PMC7862700, “An all-to-all approach to the identification of sequence-specific readers for epigenetic DNA modifications on cytosine”.
